Most compounds without a hit are left out; they make up all but 7.9% or so of the library.
KB-3-1 tox – qHTS assay for MDR1-selective chemotherapeutics: Primary screen using the parental adenocarcinoma cell KB-3-1; KB-3-1 viability, CellTiter-Glo ATP luminescence, 72 h; Potency, µM (highest dose often 46.1 µM), hits mostly cytotoxic; 400,000 tested, 1.4% active; further: on the % scale 0 is the no-effect control and ±100 the full control effect; nearly all actives have a fitted effect of over 60% in size
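Cells are dispensed, compounds pinned in, plates held at 37 °C for 72 h, then CellTiter-Glo is added and luminescence read after 10 minutes. Cell line: parental KB-3-1 in phenol-red-free DMEM, 10% FBS.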
HT1080-NT tox – qHTS for induction of synthetic lethality in tumor cells producing 2HG: qHTS for the HT-1080-NT fibrosarcoma cell line | Potency, µM (top dose mostly 46.1 µM), for the others: at the top dose activity, negative = less viability, actives largely listed as cytotoxic | 360,000 tested, 1.6% active | HT-1080-NT fibrosarcoma viability, CellTiter-Glo ATP luminescence, 48 h;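 further: NT is the 2HG producing partner of a matched IDH1 knockdown line; 0% = DMSO-treated cells and -100% = media-only wells without cells; nearly all actives have a fitted effect of over 55% in size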
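Luminescent CellTiter-Glo readout after 48 hours of compound exposure at 37 degrees C defined viability of HT-1080-NT cells. Activity was normalized to DMSO wells and cell-free media wells; concentration-response curves were fitted and assigned curve classes.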
HT1080 IDH1KD tx – qHTS for induction of synthetic lethality in tumor cells producing 2HG: qHTS for the HT-1080-IDH1KD cell line; HT-1080 IDH1 knockdown viability, ATP luminescence, 48 h; Potency, µM (doses to about 46.1 µM), for the others: top-dose activity, negative = toxicity, most hits filed as cytotoxic; 360,000 tested, 2% active; AID 686971, 2013;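 further: 0% = DMSO wells and -100% = cell-free medium wells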
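Assay cells: HT-1080 with IDH1 knockdown, 750 per well, RPMI/5% FBS. Exposure: 48 h at 37 °C following 2 h pre-incubation. Read: CellTiter-Glo luminescence; fitted concentration-response, curve class assigned.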
KB-V1 MDR tox – qHTS assay for MDR1-selective chemotherapeutics: Primary screen using the drug-selected MDR subline cells KB-V1. KB-V1 MDR cells viability, CellTiter-Glo, 72 h. Potency, µM (series often up to 46.1 µM), most hits filed as cytotoxic. 400,000 tested, 3.4% active. AID 1347076, 2019; further: on the % scale 0 is the no-effect control and ±100 the full control effect; nearly all actives have a fitted effect of over 60% in size
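Potencies derive from concentration-effect curves fitted to normalized luminescence (CellTiter-Glo) of KB-V1 cells treated for 72 h at 37 degrees C in phenol-red-free DMEM containing 10% FBS.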
MCF10A rerep – A quantitative high throughput screen for small molecules that induce DNA re-replication in MCF 10a normal breast cells; MCF 10A DNA re-replication, Hoechst nuclear intensity, 48 h; Potency, µM (highest dose often 46.1 µM), for inactives: at the highest dose activity, positive = re-replication, most hits filed as activators; 350,000 tested, 2.9% active; AID 624296, 2012; further: % of control where 0% means no effect; nearly all actives have a fitted effect of over 50% in size
SW480 rereplic – A quantitative high throughput screen for small molecules that induce DNA re-replication in SW480 colon adenocarcinoma cells | SW480 DNA re-replication, Hoechst DNA content imaging, 48 h | Potency, µM (doses to about 46.1 µM), for inactives: at the highest dose re-replication activation, usual class: activators | 340,000 tested, 1.8% active | AID 624297, 2012; further: % of control where 0% means no effect; nearly all actives have a fitted effect of over 55% in size
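Readout is total intensity of Hoechst-stained nuclei, excited at 405 nm and collected at 500-530 nm. Compound treatment lasted 48 hr at 37 C in 5% CO2 before staining.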
Active calls of the source: *; i = inactive; u = inconclusive; x = no result shown; ! = a repeat was not active; [ ] = dose if it differs, or a comment. The call rests on the fitted dose curve; in most records, active means well fitted curve in the direction sought with a large enough effect; inconclusive means small, poorly fitted or top-dose-only effect, or another doubt; inactive means no such curve, though single readings can be large; an effect the other way counts as inactive or inconclusive. Potency means the concentration at half of the fitted maximal effect.

SMILES	KB-3-1 tox	HT1080-NT tox	HT1080 IDH1KD tx	KB-V1 MDR tox	MCF10A rerep	SW480 rereplic
Cc1ccsc1CN(C)c1ncnc2ccc(-c3ccoc3)cc12	i	x	x	i	x	x
C/C(=N\NC(=S)Nc1cc(S(=O)(=O)N2CCOCC2)ccc1Cl)c1ccccc1F	u	-17.4%	u	3.66µM*	u	u
O=C(O)C(Oc1ccc(Cl)cc1)c1ccc(Cl)cc1 (stereo not given)	i	7.6%	4.9%	i	0.0%	0.9%
C=CCn1c(SCC(=O)c2ccc(Cl)cc2)nnc1-c1ccc2c(c1)OCO2	i	0.0%	-12.5%	u	-4.0%	u
CC(C)(C)C1CCc2c(sc(NC(=O)CSc3ncn[nH]3)c2C#N)C1 (stereo not given)	u	11.2µM*	11.2µM*	16.4µM*	u	u
O=C(CSc1nc(Cc2ccccc2)nc2ccccc12)Nc1nc2c(s1)CCCC2	i	-6.7%	u	u	23.1µM*	20.6µM*
CC(=O)N1CCN(c2ccc(NCc3ccc(-c4cccc(Cl)c4)o3)cc2)CC1	i	x	x	i	20.6µM*	u
COC(=O)c1cccc(C(=O)Nc2ccc(C)cc2Br)n1	i	1.4%	6.1%	14.6µM*	4.6%	-10.9%
Cc1ccc(-c2cc(-c3coc4ccccc4c3=O)c3c(n2)-c2ccccc2OC3)cc1	i	x	x	i	x	x
COc1cc(OC)c(NC(=O)c2cc3ccccc3cc2O)cc1Cl	u	-11.1%	-8.7%	u	20.6µM*	25.6%
Cc1cccc(NC(=S)NC2CCCC2)c1C	i	4.6%	-1.8%	i	6.1%	-11.6%
CCCn1c(=N)c(S(=O)(=O)c2ccccc2)cc2c(=O)n3ccccc3nc21	i	7.2%	5.3%	i	18.4µM*	1.2%
COc1ccc(CNC(=O)Nc2cn(CC(C)C)c(=O)c3ccccc23)cc1	i	x	x	i	x	x
O=c1[nH]c(NNC(=S)NCc2ccccc2)nc2c1C1(CCCCC1)Cc1ccccc1-2	i	-24.0%	-15.9%	i	11.6µM*	-39.2%
CCOC(=O)c1[nH]c(C)c(/C(O)=C2\C(=O)C(=O)N(CCCN3CCOCC3)C2c2cccs2)c1C (stereo not given)	u	9.2µM*	20.6µM*	u	9.2µM*	13µM*
COc1ccc(/C(O)=C/c2nc3ccccc3n(-c3ccccc3)c2=O)cc1	i	24.3%	22.5%	i	8.2µM*	u
COc1ccc(Cl)cc1NC(=O)c1ccc(CN2C(=O)CCn3nc(C)cc32)cc1	i	x	x	i	x	x
CCCCNC(=O)COC(=O)c1c2c(nc3ccccc13)/C(=C/c1cccs1)CC2	i	-21.8%	u	u	3.26µM*	5.17µM*
CNc1nc(Oc2cccc(NC(C)=O)c2)c2sccc2n1	i	-3.9%	-1.6%	i	x	x
COc1cc(NC(=O)Nc2nc(C(N)C3CCCCC3)cs2)cc(OC)c1OC (stereo not given)	u	-76.7%	20.6µM*	i	x	x
CC1(C)CC(=O)c2cn3c(nc2C1)nc1ccccc13	i	-3.3%	-6.3%	i	1.6%	-6.3%
CCc1nc2c(OCC(=O)c3ccc(Cl)cc3Cl)cccn2c1N(C=O)Cc1ccc(OC)cc1	i	-28.2%	u	u	x	x
COC(=O)[C@]12CCCCC=C1N(Cc1cccc3ccccc13)C(=O)[C@H](CC(=O)NCc1cccs1)C2	u	u	u	16.4µM*	x	x
CCOC(=O)c1cc(-c2ccc3c(c2)OCCO3)nc2c1c(C)nn2CCC#N	i	-8.6%	-3.3%	i	11.6µM*	u
C=CCn1c(SCc2c(C)noc2C)nc2sc(C)c(C)c2c1=O	i	15.8µM*	11.2µM*	i	23.1µM*	u
SMILES	KB-3-1 tox	HT1080-NT tox	HT1080 IDH1KD tx	KB-V1 MDR tox	MCF10A rerep	SW480 rereplic
Cc1c(C(=O)O)[nH]c2ccc([N+](=O)[O-])cc12	i	0.4%	13.0%	i	-4.8%	-9.2%
COc1ccc(N2C(=O)CC2(/C=C/c2ccccc2OC)C(=O)NC2CCCC2)cc1 (stereo not given)	u	-0.5%	-0.4%	3.66µM*	-2.0%	0.6%
Cc1ccc(NC(=O)CS(=O)CC(=O)Nc2cnc3ccccc3c2)cc1Cl (stereo not given)	i	-7.2%	-17.0%	i	24.4%	-1.1%
COc1ccc(-c2oc3ncnc(NCCCN4CCOCC4)c3c2-c2ccc(OC)cc2)cc1	i	u	u	18.4µM*	u	u
Cc1ccc(CSc2nc3sc(C)c(C)c3c(=O)n2Cc2ccco2)cc1	i	6.4%	2.8%	i	-0.8%	-12.0%
CCOc1ccc(-c2nn(-c3ccccc3)cc2/C=C2\SC(N)=NC2=O)cc1C	u	8.9%	-17.7%[9.24 µM]	i	10.3µM*	-2.3%
CCCN(CCC)Cc1cc(=O)oc2cc(C)cc(C)c12	i	20.1%	1.1%	i	x	x
CSCc1ccc(C(=O)OCC(=O)NC2CCCC2)o1	i	0.6%	-2.2%	u	x	x
CC(=O)N1CCCC(C)(C(=O)N(C)Cc2cccc3ccccc23)C1 (stereo not given)	i	14.2%	1.3%	i	x	x
O=C1C=C(N2CCOCC2)c2ccccc2C1=O	u	6.51µM*	4.61µM*	u	u	2.91µM*
OC[C@@H]1CN(Cc2ccccc2)C[C@H](n2cnc3c(Nc4ccccc4)ncnc32)O1	i	-12.0%	13.1%	i	x	x
O=C(NCc1cccc(Cl)c1)c1cccc(OC2CCN(C(=O)C3CC3)CC2)c1	23.1µM*	u	-11.8%	u	u	-5.6%
Clc1ccccc1Cn1nnc2c(Nc3ccccc3)ncnc21	i	1.4%[9.24 µM]	4.1%	i	13µM*	-2.5%
COC(=O)CNc1nc(C2CC2)nc2c1nnn2Cc1ccccc1Cl	i	-2.6%	11.9%	i	27.0%	-12.3%
CCOC(=O)c1c(C)[nH]c(C(=O)COC(=O)c2cnccn2)c1C	i	1.2%	-10.9%	i	u	-10.2%
COCCNc1nc2nonc2nc1N(C)Cc1cccc2cnccc12	i	-21.0%	-6.7%	i	-2.0%	4.61µM*
CCOC(=O)C1C(=O)C=C(/C=C/c2ccccc2)CC1c1ccc(Cl)cc1 (stereo not given)	i	-3.8%	-7.0%	16.4µM*	2.8%	u
CCc1ccc(NC(=O)c2sc(-n3nc(C)c(CCC(C)C)c3C)nc2C)cc1	u	x	x	i	x	x

Screens (PubChem BioAssay)
